# Assay results reported in the supplement of paper PMC6411743.
# ± gives the standard deviation of the averaged measurements. Of roughly 5,400 targets only a part is listed; those with the largest changes were picked by preference.
# Compound: Nc1nc2c(ncn2[C@@H]2O[C@H](COP(=O)(O)OP(=O)(O)OP(=O)(O)O)[C@@H](O)[C@H]2O)c(=O)[nH]1 [guanosine triphosphate]
# Experiment: NP40-soluble protein abundance relative to vehicle (solubility fold change) (ratio); higher = more soluble protein in presence of GTP
# Outline: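 Across three independent experiments, values are fold changes against the detergent-processed vehicle for each replicate, based on vsn-normalised intensities. The samples were Jurkat crude lysate treated with eight concentrations (0.1 to 10 mM) for 10 min at room temperature and then 3 min at 37 °C. Lysate was solubilised with 0.8% NP40 and benzonase, ultracentrifuged, and the supernatant analysed by TMT-labelled LC-MS/MS.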
# UniProt Q15172, sequence (Q15172 whole entry): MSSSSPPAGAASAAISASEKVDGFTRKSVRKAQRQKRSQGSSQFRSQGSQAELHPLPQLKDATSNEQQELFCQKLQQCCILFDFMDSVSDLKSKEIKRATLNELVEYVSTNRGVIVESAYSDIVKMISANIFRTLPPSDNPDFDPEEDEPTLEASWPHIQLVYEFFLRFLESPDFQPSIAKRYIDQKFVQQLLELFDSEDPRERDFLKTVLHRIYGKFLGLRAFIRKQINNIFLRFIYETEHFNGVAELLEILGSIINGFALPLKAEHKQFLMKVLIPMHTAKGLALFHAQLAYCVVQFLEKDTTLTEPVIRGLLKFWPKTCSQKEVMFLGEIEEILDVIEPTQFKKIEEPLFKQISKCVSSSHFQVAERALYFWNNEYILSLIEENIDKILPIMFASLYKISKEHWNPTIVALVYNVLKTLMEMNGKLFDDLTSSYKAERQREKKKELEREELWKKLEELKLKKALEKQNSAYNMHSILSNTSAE
# UniProt P62136, sequence (P62136 whole entry): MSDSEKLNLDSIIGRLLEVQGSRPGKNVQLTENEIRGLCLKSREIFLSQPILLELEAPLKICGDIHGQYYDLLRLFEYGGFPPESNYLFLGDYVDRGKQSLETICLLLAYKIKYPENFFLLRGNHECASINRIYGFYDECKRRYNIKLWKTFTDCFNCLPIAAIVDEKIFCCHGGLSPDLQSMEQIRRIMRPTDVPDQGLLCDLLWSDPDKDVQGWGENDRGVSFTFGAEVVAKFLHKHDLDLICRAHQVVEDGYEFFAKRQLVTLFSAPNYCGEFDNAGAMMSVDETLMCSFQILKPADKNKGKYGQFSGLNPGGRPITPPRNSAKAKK
# UniProt Q86U90, sequence (Q86U90 whole entry): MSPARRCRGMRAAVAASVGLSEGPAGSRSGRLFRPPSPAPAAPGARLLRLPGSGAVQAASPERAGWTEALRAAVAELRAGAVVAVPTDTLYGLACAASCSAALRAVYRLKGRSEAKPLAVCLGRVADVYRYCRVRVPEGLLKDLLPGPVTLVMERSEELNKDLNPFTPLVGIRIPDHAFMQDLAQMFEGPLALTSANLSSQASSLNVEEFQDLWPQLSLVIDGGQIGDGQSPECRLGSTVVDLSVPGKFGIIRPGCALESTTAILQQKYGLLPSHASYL
# UniProt Q9UKM9, sequence (Q9UKM9 whole entry, one chain of several): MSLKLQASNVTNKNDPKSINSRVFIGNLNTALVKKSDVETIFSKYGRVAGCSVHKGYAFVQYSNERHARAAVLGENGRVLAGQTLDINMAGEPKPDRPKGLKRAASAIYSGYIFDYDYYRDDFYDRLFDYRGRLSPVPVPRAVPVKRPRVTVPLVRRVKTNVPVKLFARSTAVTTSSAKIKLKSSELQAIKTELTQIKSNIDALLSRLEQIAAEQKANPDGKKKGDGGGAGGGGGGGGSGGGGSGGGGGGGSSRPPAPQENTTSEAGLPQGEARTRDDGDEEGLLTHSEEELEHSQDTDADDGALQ
# UniProt Q14152, sequence (Q14152 whole entry): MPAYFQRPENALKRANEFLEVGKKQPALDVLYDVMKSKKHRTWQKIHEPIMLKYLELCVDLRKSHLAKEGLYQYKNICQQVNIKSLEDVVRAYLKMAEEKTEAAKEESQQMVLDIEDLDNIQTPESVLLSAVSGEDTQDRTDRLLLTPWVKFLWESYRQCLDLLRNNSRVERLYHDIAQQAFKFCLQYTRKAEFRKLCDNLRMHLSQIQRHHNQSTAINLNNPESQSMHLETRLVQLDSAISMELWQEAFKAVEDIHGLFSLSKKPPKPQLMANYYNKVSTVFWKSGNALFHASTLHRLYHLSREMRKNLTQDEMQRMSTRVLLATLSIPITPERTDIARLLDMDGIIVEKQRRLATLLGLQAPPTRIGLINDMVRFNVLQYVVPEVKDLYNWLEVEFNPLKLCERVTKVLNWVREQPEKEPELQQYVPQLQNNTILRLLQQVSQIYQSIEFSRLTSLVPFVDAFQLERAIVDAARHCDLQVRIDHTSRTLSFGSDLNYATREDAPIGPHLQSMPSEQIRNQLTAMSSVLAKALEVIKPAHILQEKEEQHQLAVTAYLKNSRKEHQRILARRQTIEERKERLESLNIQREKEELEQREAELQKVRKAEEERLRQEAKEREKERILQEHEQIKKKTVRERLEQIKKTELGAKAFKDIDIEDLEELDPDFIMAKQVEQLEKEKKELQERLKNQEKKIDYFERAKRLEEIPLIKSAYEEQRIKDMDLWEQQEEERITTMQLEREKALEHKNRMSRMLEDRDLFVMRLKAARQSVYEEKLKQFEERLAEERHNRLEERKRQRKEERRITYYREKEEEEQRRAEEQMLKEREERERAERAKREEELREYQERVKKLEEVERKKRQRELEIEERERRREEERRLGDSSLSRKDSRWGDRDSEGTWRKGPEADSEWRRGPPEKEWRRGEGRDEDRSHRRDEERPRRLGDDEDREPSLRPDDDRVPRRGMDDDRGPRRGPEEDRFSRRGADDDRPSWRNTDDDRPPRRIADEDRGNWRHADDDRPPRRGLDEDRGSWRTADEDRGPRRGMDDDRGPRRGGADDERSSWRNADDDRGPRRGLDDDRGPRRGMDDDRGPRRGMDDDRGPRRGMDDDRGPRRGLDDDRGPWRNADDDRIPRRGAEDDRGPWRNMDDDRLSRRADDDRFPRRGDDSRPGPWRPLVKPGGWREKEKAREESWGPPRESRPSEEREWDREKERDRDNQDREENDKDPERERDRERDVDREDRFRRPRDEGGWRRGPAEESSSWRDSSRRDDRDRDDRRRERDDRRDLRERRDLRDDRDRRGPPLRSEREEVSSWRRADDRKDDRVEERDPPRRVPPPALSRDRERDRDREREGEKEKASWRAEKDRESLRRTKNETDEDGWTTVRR
# UniProt Q6P2E9, sequence (Q6P2E9 whole entry): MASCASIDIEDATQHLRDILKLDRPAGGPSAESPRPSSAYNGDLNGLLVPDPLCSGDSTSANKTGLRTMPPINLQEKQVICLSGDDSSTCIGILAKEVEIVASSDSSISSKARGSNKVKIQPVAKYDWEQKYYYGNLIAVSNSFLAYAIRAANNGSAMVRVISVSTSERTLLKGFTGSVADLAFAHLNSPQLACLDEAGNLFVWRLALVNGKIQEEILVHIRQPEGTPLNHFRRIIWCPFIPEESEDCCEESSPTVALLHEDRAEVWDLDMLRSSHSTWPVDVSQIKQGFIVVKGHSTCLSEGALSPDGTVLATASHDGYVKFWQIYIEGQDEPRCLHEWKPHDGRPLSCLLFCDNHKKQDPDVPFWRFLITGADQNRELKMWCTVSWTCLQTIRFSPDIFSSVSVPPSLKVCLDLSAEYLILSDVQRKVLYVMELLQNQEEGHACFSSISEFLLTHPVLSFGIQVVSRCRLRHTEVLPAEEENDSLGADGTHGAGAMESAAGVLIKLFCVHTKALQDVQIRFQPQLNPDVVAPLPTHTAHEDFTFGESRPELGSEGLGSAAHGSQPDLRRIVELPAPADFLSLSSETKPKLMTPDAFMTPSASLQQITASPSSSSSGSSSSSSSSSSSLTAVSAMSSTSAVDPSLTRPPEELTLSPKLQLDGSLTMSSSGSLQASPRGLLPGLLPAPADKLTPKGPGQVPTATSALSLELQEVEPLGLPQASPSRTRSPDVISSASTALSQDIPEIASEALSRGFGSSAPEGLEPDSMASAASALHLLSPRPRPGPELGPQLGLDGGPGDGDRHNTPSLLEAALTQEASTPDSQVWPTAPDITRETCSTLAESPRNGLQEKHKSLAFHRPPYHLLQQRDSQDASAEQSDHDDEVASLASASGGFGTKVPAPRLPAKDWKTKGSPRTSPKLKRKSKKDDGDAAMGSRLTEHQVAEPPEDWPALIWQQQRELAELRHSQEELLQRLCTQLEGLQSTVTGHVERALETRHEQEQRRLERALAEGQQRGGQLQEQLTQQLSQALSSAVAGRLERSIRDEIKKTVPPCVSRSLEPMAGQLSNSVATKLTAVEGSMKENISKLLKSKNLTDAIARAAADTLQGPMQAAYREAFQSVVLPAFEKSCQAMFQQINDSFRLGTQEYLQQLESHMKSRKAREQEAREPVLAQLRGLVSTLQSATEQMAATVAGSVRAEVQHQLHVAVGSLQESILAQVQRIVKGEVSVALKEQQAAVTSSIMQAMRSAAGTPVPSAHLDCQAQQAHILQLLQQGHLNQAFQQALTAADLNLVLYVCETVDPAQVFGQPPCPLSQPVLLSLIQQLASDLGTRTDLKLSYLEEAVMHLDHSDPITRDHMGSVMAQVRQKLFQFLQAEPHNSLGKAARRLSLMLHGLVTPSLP
# UniProt Q8IW45, sequence (Q8IW45 whole entry): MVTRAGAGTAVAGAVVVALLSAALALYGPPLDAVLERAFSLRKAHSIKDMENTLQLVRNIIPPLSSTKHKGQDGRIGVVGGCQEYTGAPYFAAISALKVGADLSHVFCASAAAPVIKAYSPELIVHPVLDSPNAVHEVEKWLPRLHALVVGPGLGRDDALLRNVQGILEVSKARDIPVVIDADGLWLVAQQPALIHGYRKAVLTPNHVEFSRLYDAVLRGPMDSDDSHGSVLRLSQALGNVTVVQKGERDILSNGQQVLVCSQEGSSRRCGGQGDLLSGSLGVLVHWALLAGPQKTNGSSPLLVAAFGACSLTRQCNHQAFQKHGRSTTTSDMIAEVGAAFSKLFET
# UniProt Q00688, sequence (Q00688 whole entry): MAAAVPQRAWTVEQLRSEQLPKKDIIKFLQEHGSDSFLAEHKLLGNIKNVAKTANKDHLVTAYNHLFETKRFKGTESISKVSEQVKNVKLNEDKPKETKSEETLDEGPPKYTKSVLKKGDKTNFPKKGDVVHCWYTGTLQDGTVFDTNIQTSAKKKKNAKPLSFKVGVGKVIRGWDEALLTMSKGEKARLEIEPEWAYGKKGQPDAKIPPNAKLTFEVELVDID
# UniProt Q86WR0, sequence (Q86WR0 whole entry): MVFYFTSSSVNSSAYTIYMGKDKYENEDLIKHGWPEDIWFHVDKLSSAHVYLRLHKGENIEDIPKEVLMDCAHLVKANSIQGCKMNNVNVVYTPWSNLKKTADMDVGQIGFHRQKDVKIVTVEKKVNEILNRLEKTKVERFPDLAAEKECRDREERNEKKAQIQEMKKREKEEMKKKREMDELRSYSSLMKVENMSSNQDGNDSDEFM
Target,NP40-soluble protein abundance (concentration: 0.1mM),NP40-soluble protein abundance (concentration: 0.5mM),NP40-soluble protein abundance (concentration: 1mM),NP40-soluble protein abundance (concentration: 2mM),NP40-soluble protein abundance (concentration: 4mM),NP40-soluble protein abundance (concentration: 6mM),NP40-soluble protein abundance (concentration: 8mM),NP40-soluble protein abundance (concentration: 10mM)
UniProt Q16643|Q16643-2|Q16643-3,0.894 ± 0.061,0.888 ± 0.11,0.903 ± 0.11,0.905 ± 0.11,1.08 ± 0.1,1.24 ± 0.11,1.52 ± 0.15,1.81 ± 0.12
UniProt Q14103-3|D6RF44|Q14103-4,0.913 ± 0.097,0.946 ± 0.094,0.943 ± 0.085,0.894 ± 0.1,0.903 ± 0.1,0.915 ± 0.084,0.947 ± 0.11,0.929 ± 0.11
UniProt Q6NW34|Q6NW34-2,0.848 ± 0.051,0.888 ± 0.08,0.881 ± 0.074,0.85 ± 0.031,0.839 ± 0.071,0.929 ± 0.032,0.871 ± 0.059,0.93 ± 0.012
CCDC25 (UniProt Q86WR0),0.954 ± 0.079,0.939 ± 0.057,0.892 ± 0.051,0.842 ± 0.071,0.855 ± 0.1,0.842 ± 0.084,0.876 ± 0.059,0.863 ± 0.068
PPP2R5A (UniProt Q15172),1.04 ± 0.063,0.993 ± 0.046,0.939 ± 0.011,0.9 ± 0.033,0.877 ± 0.048,0.864 ± 0.04,0.862 ± 0.097,0.848 ± 0.055
EIF3A (UniProt Q14152),1.05 ± 0.031,1.08 ± 0.018,1.09 ± 0.062,1.18 ± 0.12,1.38 ± 0.23,1.53 ± 0.28,1.74 ± 0.34,1.94 ± 0.38
UniProt Q02447-3,0.995 ± 0.021,1 ± 0.078,1.01 ± 0.033,0.984 ± 0.067,0.983 ± 0.049,1.01 ± 0.084,1.08 ± 0.055,1.05 ± 0.016
UniProt Q13642-1|Q13642-4|Q13642-5,1.07 ± 0.16,1.09 ± 0.17,0.946 ± 0.13,0.921 ± 0.14,0.932 ± 0.12,0.911 ± 0.12,0.952 ± 0.093,0.915 ± 0.15
EIF3I (UniProt Q13347),1.02 ± 0.04,1.03 ± 0.091,0.993 ± 0.089,1.04 ± 0.15,1.13 ± 0.19,1.26 ± 0.26,1.32 ± 0.23,1.4 ± 0.29
ALDH16A1 (UniProt Q8IZ83),1.11 ± 0.033,1.1 ± 0.076,1.13 ± 0.13,1.15 ± 0.12,1.16 ± 0.17,1.15 ± 0.15,1.16 ± 0.16,1.11 ± 0.15
NOTCH2 (UniProt Q04721),0.991 ± 0.023,1.03 ± 0.042,1.086 ± 0.0064,1.12 ± 0.069,0.967 ± 0.22,1.08 ± 0.23,1.08 ± 0.028,1.06 ± 0.08
DDX1 (UniProt Q92499),1.02 ± 0.024,1.02 ± 0.066,0.941 ± 0.027,0.971 ± 0.072,0.997 ± 0.059,0.993 ± 0.063,0.971 ± 0.013,0.961 ± 0.038
TWF2 (UniProt Q6IBS0),1.02 ± 0.035,1.09 ± 0.049,1.02 ± 0.017,1.02 ± 0.055,1.03 ± 0.08,1.01 ± 0.013,0.95 ± 0.032,0.951 ± 0.012
PPP1CA (UniProt P62136),0.894 ± 0.12,0.92 ± 0.12,0.861 ± 0.081,0.834 ± 0.072,0.855 ± 0.083,0.853 ± 0.056,0.837 ± 0.098,0.828 ± 0.092
UniProt P62277,0.945 ± 0.11,0.964 ± 0.11,1.03 ± 0.22,1.02 ± 0.3,0.802 ± 0.25,0.796 ± 0.27,0.626 ± 0.17,0.816 ± 0.29
UniProt Q86V48|Q86V48-2|Q86V48-3,0.953 ± 0.056,0.967 ± 0.042,1.01 ± 0.051,0.99 ± 0.097,1.03 ± 0.088,1.08 ± 0.081,1.17 ± 0.1,1.2 ± 0.11
UniProt Q8IW45|Q8IW45-2,1.01 ± 0.071,0.978 ± 0.074,0.985 ± 0.038,0.945 ± 0.021,0.969 ± 0.013,0.915 ± 0.045,0.954 ± 0.077,0.91 ± 0.035
Q5QPL9|Q9UKM9-2|Q9UKM9 (UniProt Q9UKM9),0.927 ± 0.04,1 ± 0.025,1.07 ± 0.14,1.07 ± 0.2,1.07 ± 0.28,1.05 ± 0.25,1.01 ± 0.24,0.949 ± 0.23
Q5STZ8|Q8NE71 (UniProt Q8NE71),1.03 ± 0.023,1.02 ± 0.019,0.96 ± 0.053,0.987 ± 0.043,0.993 ± 0.06,0.997 ± 0.046,0.994 ± 0.066,0.984 ± 0.092
UniProt P63092-2|P63092-3|P63092|P63092-4,0.973 ± 0.013,0.9607 ± 0.0034,0.922 ± 0.025,0.91 ± 0.024,0.882 ± 0.043,0.882 ± 0.038,0.873 ± 0.026,0.847 ± 0.031
EDC4 (UniProt Q6P2E9),0.984 ± 0.029,1 ± 0.037,1.01 ± 0.045,1.01 ± 0.029,1.01 ± 0.039,1.02 ± 0.032,1.02 ± 0.057,1.04 ± 0.046
YRDC (UniProt Q86U90),0.989 ± 0.041,0.952 ± 0.022,0.949 ± 0.027,0.943 ± 0.015,0.946 ± 0.041,0.899 ± 0.026,0.871 ± 0.07,0.916 ± 0.055
SNW1 (UniProt Q13573),0.96 ± 0.049,0.94 ± 0.064,0.97 ± 0.028,0.94 ± 0.071,0.942 ± 0.063,0.959 ± 0.041,1.01 ± 0.046,1.03 ± 0.051
UniProt Q8WXA9-2,1.02 ± 0.067,1.11 ± 0.044,1.14 ± 0.077,1.12 ± 0.082,1.15 ± 0.067,1.11 ± 0.07,1.18 ± 0.035,1.18 ± 0.1
UniProt Q12872|Q12872-2,0.979 ± 0.031,1.04 ± 0.027,1.17 ± 0.014,1.24 ± 0.024,1.42 ± 0.016,1.52 ± 0.068,1.7 ± 0.13,1.78 ± 0.13
UniProt Q68E01|Q68E01-2,1.01 ± 0.028,1.01 ± 0.026,1.03 ± 0.027,1.03 ± 0.03,1.08 ± 0.026,1.12 ± 0.053,1.11 ± 0.036,1.11 ± 0.021
UniProt Q8IZ81|D6RBS5,1.12 ± 0.15,1.15 ± 0.2,0.932 ± 0.066,0.934 ± 0.069,0.944 ± 0.063,0.877 ± 0.048,0.958 ± 0.13,0.802 ± 0.051
FKBP3 (UniProt Q00688),0.911 ± 0.048,0.906 ± 0.066,0.943 ± 0.073,0.906 ± 0.081,0.902 ± 0.081,0.905 ± 0.082,0.925 ± 0.077,0.943 ± 0.09
